Rows were chosen to be rich in hits. Some 4.4% of all compounds tested hit in one or more screens of this group.
PfHsp90 set2: growth inhibition of PfHsp90-expressing yeast, primary screen, antimalarial PfHsp90 inhibitor project, S. cerevisiae, BacTiter-Glo luminescence, single point, set 2; hit rate 0.32% among 310,000; BacTiter-Glo ATP, 48 h; yeast lacking PDR1 and PDR3 efflux regulators; inhibition, % at 9.4 µM; AID 504621, 2011;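 active = every replicate shows inhibition above about 80%, whatever the replicate mean, limit read from the data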;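 also: 0% = DMSO neutral controls and 100% = 20 µM radicicol positive controls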
SKKanGAS inh: S. pyogenes SKKanGAS growth inhibitors in kanamycin, primary screen, streptokinase expression inhibitor project, SKKanGAS strain, BacTiter-Glo luminescence. 6 h. hit rate 1.3% among 300,000. AID 1662, 2009. inhibition, % at 7.5 µM;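 active = mean replicate score, as percent of positive control median, at least 50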;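 also: strain carries kanamycin resistance gene driven by streptokinase promoter and grows in 40 µg/ml kanamycin; loss of luminescence reflects streptokinase promoter inhibition or plain growth inhibition; 0% = median of DMSO wells and 100% = positive control at its reference dose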
TIM10 inh: growth inhibitors of isogenic TIM10 control yeast, primary screen, counter-screen for tim10-1 yeast inhibitor project, luminescence, uHTS | inhibition, % at 10 µM | hit rate 1.4% among 330,000 | AID 463195, 2010 | S. cerevisiae TIM10 strain growth, BacTiter-Glo luminescence, 24 h;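 active = inhibition of 40% or more at the single tested concentration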;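 also: wild-type TIM10 isogenic control strain grown at permissive 25 °C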
tim23-1 inh: growth inhibitors of tim23-1 mutant yeast, primary screen, luminescence, uHTS | S. cerevisiae tim23-1 growth, BacTiter-Glo luminescence, 24 h | inhibition, % at 20 µM | hit rate 1.3% among 330,000 | AID 463212, 2010;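 active = growth inhibition of the mutant yeast at or above 50%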;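 also: temperature-sensitive mutant grown at 25 °C; plate controls were DMSO-treated mutant yeast for no effect and medium wells lacking yeast for full effect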
tim10-1 inh: growth inhibitors of tim10-1 mutant yeast, primary screen, luminescence, uHTS; hit rate 2.2% among 330,000; inhibition, % at 20 µM; S. cerevisiae tim10-1 ts strain growth, BacTiter-Glo, 24 h;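 active = inhibition of at least 40%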;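 also: mutant grown at 25 °C; 0% = DMSO wells with yeast and 100% = wells holding no yeast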
tim10-1 conf: growth inhibitors of tim10-1 mutant yeast, confirmation, single concentration, luminescence, S. cerevisiae | inhibition, % at 20 µM | shares compounds with tim10-1 inh | AID 463213, 2010 | S. cerevisiae tim10-1 ts strain growth, BacTiter-Glo, 24 h | hit rate 56% among 7,400;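 active = inhibition of yeast growth at or above a set limit in either of two repeat tests at 20 µM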;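 also: tim10-1 mutant grown at permissive 25 °C to find synthetic lethal compounds; 0% = DMSO yeast wells and 100% = medium wells without yeast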
Starred values were filed as active, the others as inactive; nt = no result shown.

SMILES | PfHsp90 set2 | SKKanGAS inh | TIM10 inh | tim23-1 inh | tim10-1 inh | tim10-1 conf
CCCCN=c1scc(-c2ccc3c(c2)NC(=O)CO3)n1N=C1CCCC1 | nt | 9.4 | 31.5 | 22.2 | 43.8* | 6.6
Cc1ccc(S(=O)(=O)N2CCCCC2)cc1NC(=O)c1nn(C)c(=O)c2ccccc12 | nt | nt | -10.2 | 12.7 | 1.2 | nt
CCc1cccc(CC)c1NC(=O)COC(=O)c1ccccc1-c1nc2ccccc2s1 | -0.1 | 8.0 | 9.8 | 26.4 | 44.4* | 19.2
COc1ccc(/C=C/C(=O)c2cc(F)ccc2OC(=O)c2ccccc2C)cc1OC | -15.0 | -15.4 | 20.4 | 29.8 | 41.4* | 20.0
Cc1ccc(-c2nc3ccccc3c(=O)n2O)cc1 | 24.1 | 15.5 | -2.3 | 43.4 | 17.6 | nt
COCCn1c(N)c(C(=O)NCC2CCCO2)c2nc3ccccc3nc21 (stereo not drawn) | 2.2 | 17.1 | 7.7 | -3.1 | 24.2 | nt
C/C(=N\Nc1ccc(Cl)c(Cl)c1)c1ccc(-n2ccnc2)cc1 | -21.5 | 81.3* | 35.3 | 12.3 | 46.1* | 19.0
Cc1ccc(OCC(=O)NCCNC(=O)c2ccccn2)cc1 | 5.6 | 1.4 | -4.6 | 13.1 | 5.9 | nt
S=C(NCc1ccc(Cl)cc1Cl)NC1CCCCC1 | -27.0 | 23.2 | -5.4 | 37.0 | 41.9* | 17.4
COc1cc(C(=O)NC(=S)NNC(=O)c2cnccn2)cc(OC)c1OC | -43.0 | 14.6 | 3.5 | -14.7 | -1.4 | nt
C=C1CCC2[C@](C)(CO[C@@H]3O[C@H](CO)[C@@H](O)[C@H](O)[C@H]3O)CCC[C@@]2(C)[C@@H]1CCC1=CCOC1=O (stereo partly drawn) | -14.3 | nt | 1.8 | 5.9 | -11.7 | nt
N#C/C(=C/c1ccc(O)c(O)c1)C(=O)NCc1ccc(Cl)cc1 | 5.5 | 20.4 | -0.1 | 1.2 | 10.9 | nt
CCCNC(=O)C(=O)NCCC1=CCCCC1 | nt | 0.4 | -6.6 | -2.3 | -7.5 | nt
CCCc1ccc2oc(C(=O)N3CCC(C(N)=O)(N4CCCCC4)CC3)c(C)c2c1 | 2.2 | 6.9 | 21.6 | 42.5 | 42.5* | 27.5
O=C(O)c1ccccc1C(=O)N1N=C2/C(=C/c3cccc([N+](=O)[O-])c3)CCCC2C1c1cccc([N+](=O)[O-])c1 (stereo not drawn) | 11.6 | 13.9 | 21.4 | 19.9 | 43.8* | 31.0
N/C(=N\OC(=O)COc1ccc2ccccc2c1Br)c1ccccn1 | -26.8 | 16.9 | 36.2 | 31.2 | 43.2* | 54.9*
Cc1cccc(CNC(=O)c2ccc(NC(=O)C3=CSCCO3)cc2)c1 | -9.9 | 1.0 | 16.0 | 43.1 | 50.1* | 21.0
COc1ccc(Nc2ncnc3scc(-c4ccc(OC)cc4)c23)cc1 | -6.4 | 50.0* | 39.1 | 39.9 | 48.6* | 35.9*
Cc1ccc(SCC2(O)CCN(S(=O)(=O)c3ccc(Cl)cc3)CC2)cc1 | nt | 0.3 | 31.3 | 26.3 | 41.1* | 24.7
CCOc1ccc2cc(C#N)c(SCC(=O)N3CCOCC3)nc2c1 | nt | -3.2 | 13.4 | 22.5 | 43.3* | 26.8
O=C1C=CCC(/C=C/c2ccccc2)O1 (stereo not drawn) | nt | 2.5 | 35.4 | 40.4 | 54.8* | 26.6
COc1ccccc1CNC(=O)CN1C(=O)NC(c2ccccc2)(c2ccccc2)C1=O | nt | nt | -9.4 | 11.0 | -3.6 | nt
Cc1cc(NC(=O)c2ccc3c(c2)C(=O)N(CC(C)C)C3=O)no1 | 7.4 | -12.1 | -16.7 | -3.8 | -17.7 | nt
Cc1cc(C)n(CCc2nc(-c3ccc(F)cc3)cs2)n1 | -2.2 | -6.6 | 36.9 | 30.4 | 45.0* | 37.9*
O=S(=O)(NCc1ccc(F)cc1)c1ccccc1Br | 11.0 | nt | 3.6 | 27.6 | -7.9 | nt
SMILES | PfHsp90 set2 | SKKanGAS inh | TIM10 inh | tim23-1 inh | tim10-1 inh | tim10-1 conf
COc1ccc(C(Nc2ccccn2)c2c(NC(=O)c3ccco3)sc(C)c2C)cc1 (stereo not drawn) | -13.1 | 8.2 | 38.1 | 47.3 | 41.1* | 26.0
COc1ccc(NC(=O)Nc2ccc(CC(=O)O)cc2)cc1 | 18.3 | 0.5 | -1.3 | 4.3 | 0.6 | nt
CCCC[C@H](CN[C@@H](CNC)[C@H](C)CC)NCCC12CCC(CC1)C2 | -17.1 | 0.3 | -36.9 | -162.6 | -52.6 | nt
C=CCn1c(SCc2ccccc2C#N)nnc1-c1cc(Br)ccc1O | -23.6 | -8.5 | 4.7 | 44.4 | 43.7* | 23.4
COc1ccc(Cl)cc1NC(=O)CSc1nc(C)cc(C)n1 | 2.1 | 6.4 | -0.7 | 30.5 | 40.8* | 17.2
COc1cc(N=C2C(=O)N3c4c(cccc42)C(C)=CC3(C)C)cc(OC)c1 | -6.8 | 0.0 | 15.7 | 27.8 | 19.7 | nt
O=C(NCCc1ccc(Cl)cc1)C1CCN(S(=O)(=O)c2cccs2)CC1 | 24.9 | -2.7 | 36.4 | 15.4 | 49.7* | 39.8*
N/C(=N\OC(=O)COc1ccccc1)c1cccnc1 | 6.6 | 0.1 | 1.1 | 5.1 | 4.5 | nt
O=C(CC1S/C(=N/N=C2CCCCCC2)NC1=O)Nc1ccccc1F (stereo not drawn) | 13.0 | -3.7 | 5.5 | 24.2 | 17.0 | nt
Cc1cccn2c(=O)c3cc(S(=O)(=O)c4ccc(Br)cc4)c(=N)n(C4CCCC4)c3nc12 | -21.2 | -10.0 | -0.7 | 31.3 | 40.6* | -9.9
Cc1coc2c1C(=O)C(=O)c1c-2ccc2c(C)cccc12 | -112.3 | 72.9* | 9.5 | 18.7 | 51.4* | 7.5
Cc1nc(-c2ccccc2)cc(-c2ccccc2)n1 | -23.1 | -5.7 | 14.9 | 16.3 | 16.9 | nt
CC12CCC3c4ccc(O)cc4CCC3C1CCC2=O (stereo not drawn) | -14.1 | nt | -47.9 | -1.7 | -3.9 | nt
O=C(NC(=S)Nc1ccccc1Br)c1ccc2c(c1)OCO2 | -4.5 | 3.2 | 8.7 | 13.0 | 10.5 | nt
Cc1noc(C)c1S(=O)(=O)Nc1ccc2c(c1)C(=O)N([C@H](C)CO)C[C@H](C)[C@@H](CN(C)S(=O)(=O)c1ccc(F)cc1)O2 | -11.2 | nt | 2.5 | -1.2 | -9.0 | nt
Cc1cc(/C=N\NC(=O)CC(=O)NC2CCCCC2)c(C)n1-c1ccc(Cl)c(Cl)c1 | 15.0 | 12.4 | -8.7 | -0.3 | 46.4* | -19.6
O=C(CSc1n[nH]c(-c2ccccc2O)n1)N1CCCc2ccccc21 | 5.2 | -0.7 | 27.0 | 30.8 | 44.5* | 25.4
CC(Sc1nnc(COc2ccc(Cl)cc2)o1)C(=O)Nc1ccc(N2CCOCC2)cc1 (stereo not drawn) | 1.9 | nt | -1.4 | -3.6 | -11.7 | nt
CCOC(=O)COc1ccc(/C=C/[N+](=O)[O-])c(OCC(=O)OCC)c1 | 0.6 | -0.3 | 22.5 | 41.4 | 42.1* | 49.5*
CCCc1ccc(S(=O)(=O)N2CCN(C(C)C(=O)NCc3ccc(OC)cc3)CC2)cc1 (stereo not drawn) | 1.1 | nt | 24.3 | 37.0 | 29.3 | nt
CC1CCN(c2ccccc2NC(=O)c2ccc(F)cc2)CC1 | 35.3 | 20.6 | 18.7 | 25.2 | 26.1 | nt
Cc1c(C(=O)NC2CCCc3ccccc32)oc2ccccc12 (stereo not drawn) | -32.9 | 45.6 | 35.4 | 30.6 | 44.6* | 38.4*

High-throughput results deposited in PubChem by several laboratories.
